Most compounds without a hit are left out; they make up all but 2.4% or so of the library.
CHRM1 PAM: human CHRM1 positive allosteric modulation; CHO-K1 hM1, Fluo-8 calcium fluorescence, ACh EC20; 0% = ACh EC20, 100% = maximal ACh; activation, % at 3 µM; 0.088% of 360,000 active; AID 588819; in the data active = activation above about 19%, passing the limit was not always enough
Target sequence (P11229 whole entry, looked up): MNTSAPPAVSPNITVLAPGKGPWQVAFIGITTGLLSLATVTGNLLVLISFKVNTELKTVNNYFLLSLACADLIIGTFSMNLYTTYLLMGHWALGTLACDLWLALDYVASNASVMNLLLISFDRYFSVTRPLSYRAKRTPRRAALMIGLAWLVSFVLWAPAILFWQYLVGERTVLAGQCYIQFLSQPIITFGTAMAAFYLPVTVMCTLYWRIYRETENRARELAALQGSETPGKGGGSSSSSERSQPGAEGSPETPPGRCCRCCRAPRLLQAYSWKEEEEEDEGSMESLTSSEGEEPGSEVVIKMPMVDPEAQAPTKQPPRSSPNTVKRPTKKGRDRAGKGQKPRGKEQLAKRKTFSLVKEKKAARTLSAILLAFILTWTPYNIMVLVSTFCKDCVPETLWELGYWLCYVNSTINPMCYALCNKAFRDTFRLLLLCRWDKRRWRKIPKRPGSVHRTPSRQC
CHO-K1 Ca PAM: M1 PAM counterscreen hit in parental CHO-K1 cells; ATP EC20, Fluo-8 calcium fluorescence; 0% at ATP EC20, 100% at ATP max; activation, % at 3 µM; 0.02% of 360,000 active; AID 602247;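 active = activation above the run cutoff, the mean activation of all test compounds plus 3 SD, cut at about 40% in these data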;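 note: peak over basal fluorescence ratio in a 140 s read after ATP addition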
M1 antag: antagonists of human M1 muscarinic receptor; CHO-K1 hM1, Fluo-8 calcium fluorescence, ACh EC80 antagonist; 1.3% of 360,000 active; AID 588852; inhibition, % at 3 µM;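 active = percent inhibition above its own plate's cutoff, namely the mean of that plate's compound wells plus 3 SD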;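 note: peak over basal fluorescence ratio during 140 s after agonist addition; 0% = ACh EC80 plus DMSO and 100% = DMSO alone without agonist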
CHO-K1 Ca antag: M1 antagonist counterscreen hit in parental CHO-K1 cells. inhibition, % at 3 µM. 0.6% of 360,000 active. ATP-induced calcium, Fluo-8 fluorescence;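 active = inhibition above a per-plate cutoff, the plate's mean sample inhibition plus 3 SD, cut at about 24% in these data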;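 note: 0% = DMSO plus EC80 ATP and 100% = DMSO alone without ATP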
M1 ag: human M1 muscarinic receptor agonism; AID 588814; 0.33% of 360,000 active; activation, % at 3 µM; CHO-K1 hM1, Fluo-8 calcium fluorescence, agonist mode; 0% DMSO, 100% acetylcholine EC100;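 active = activation above the run's mean compound activation plus 3 SD, cut at about 16% in these data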;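 note: peak over basal fluorescence ratio within a 140 s kinetic read after compound addition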
CHO-K1 Ca ag: counter-screen for M1 agonists: effect in parental CHO-K1 cells; AID 602248; activation, % at 3 µM; Fluo-8 calcium fluorescence; scaled to maximal ATP response, vehicle zero; 0.48% of 360,000 active; in the data active = activation above about 15%;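 note: untransfected CHO-K1 host cells lacking M1 receptor as counterscreen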
Starred values were filed as active, the others as inactive.

SMILES	CHRM1 PAM	CHO-K1 Ca PAM	M1 antag	CHO-K1 Ca antag	M1 ag	CHO-K1 Ca ag
Fc1ccc(Nc2nnc(C(F)(F)F)s2)cc1Cl	-15	-22	37*	41*	0	15
CCOc1ccc(NC(=O)c2ccc(CN3CCc4ccccc4C3)cc2)cc1	-21	-25	39*	27*	-9	0
Cc1ccc2cc(C#N)c(SCC(=O)NNC(=O)Cc3ccccc3)nc2c1	14	-16	-3	25*	3	0
CCCN(CC1CC1)C(=O)COC(=O)c1ccc(CNS(=O)(=O)c2ccc(F)c(Cl)c2)cc1	-17	12	2	-2	-6	4
COc1ccccc1C(C)NC(=O)c1ccccc1SCC(=O)N1CCCC1 (stereo not drawn)	6	8	-13	-13	-2	1
CCCc1nnc(NC(=O)Cn2c(=O)oc3ccccc32)s1	6	20	-2	-10	2	3
O=C(NOCc1ccccc1)c1ccc(Cl)cc1	-22	7	41*	-13	-7	0
CN(C)c1ccc(CC(=O)N2CCCC(c3cc(C(=O)Nc4ccc(C(C)(C)C)cc4)no3)C2)cc1 (stereo not drawn)	-11	8	29*	9	3	5
CC[C@]12c3[nH]c4ccc(OC)cc4c3CCN1C(=O)C(CC(=O)NCCc1ccccn1)C[C@@H]2C(=O)N1CCN(C(=O)C2CC2)CC1 (stereo partly drawn)	7	18	-13	-24	-3	0
Cc1cc(C(=O)NC2CCCc3c2cnn3-c2ccc(C(C)(C)C)cc2)nn1C (stereo not drawn)	-7	-10	33*	25*	2	12
O=C(c1ccc(CSc2nc3ccncc3[nH]2)cc1)N1CCCCCC1	1	17	-1	-15	-5	4
NC(=O)c1cccnc1OCC(F)(F)F	19	18	0	-7	3	0
O=C(CNC(=O)c1ccccc1F)NCCc1ccccc1F	-10	-14	28*	6	-3	0
COc1ccc(N=Cc2sc(O)c3ccccc23)cc1	-11	10	30*	11	30*	14
Cc1ncsc1C(=O)N1CCCC(C(=O)c2ccc3ccccc3c2)C1 (stereo not drawn)	5	7	-8	-14	-4	2
N#Cc1c(N)[nH]c(=S)c(C#N)c1-c1ccccc1	5	-4	-3	24*	-4	0
CC(=O)Nc1ccc(NC(=O)C(C)OC(=O)CCCOc2ccc(Cl)cc2C)cc1 (stereo not drawn)	7	-17	-14	-4	-1	2
COc1cc(/C=N/N(C)C)cc(Br)c1O	23*	1	-24	-6	-1	1
Cc1ccc(C(CNS(=O)(=O)c2ccc(Br)cc2)N2CCN(C)CC2)cc1 (stereo not drawn)	-4	11	13	3	-5	5
CCOC(=O)C1CCCN(C(=S)Nc2ccc(C)cc2C)C1 (stereo not drawn)	-28	1	83*	1	85*	0
CC1(C(=O)Nc2ccc3c(c2)OCO3)CCN1Cc1cccc2c1OCO2 (stereo not drawn)	-6	58*	-8	-21	1	3
COc1ccc(OC)c(C(=O)c2ccc(C(=O)Nc3ccc4ccccc4c3)cc2)c1	-5	-16	-3	27*	-3	0
CCOC(=O)C1CCCN(Cc2nc(C3CC3)no2)C1 (stereo not drawn)	7	14	-11	-8	-1	1
O=C(C[C@@H]1C/C=C\CCC(=O)O[C@H](c2ccccc2)CNC1=O)N[C@H](CO)Cc1ccccc1	6	19	3	-17	18*	6
CCOc1ccccc1CN1CCN(Cc2ccc(C)o2)CC1CCO (stereo not drawn)	-7	-2	1	-5	-12	0
SMILES	CHRM1 PAM	CHO-K1 Ca PAM	M1 antag	CHO-K1 Ca antag	M1 ag	CHO-K1 Ca ag
O=C(CCN1CCN(Cc2ccccc2)CC1)Nc1ccc(OCc2ccccc2)cc1	-16	3	24*	23	1	7
COc1cc(/C=C2/SC(=S)N(Cc3ccccc3)C2=O)cc(Cl)c1O	-4	-19	23	3	25*	6
CSc1ccc(CN2CCC(C)(Oc3ccccc3)C2)cc1 (stereo not drawn)	-14	15	4	-14	-8	1
O=C(c1cc(COc2ccc(F)cc2Cl)on1)N1CC[C@@H]2CCCC[C@H]2C1	1	1	0	-3	-3	0
O=C(COC(=O)[C@H](Cc1ccccc1)NC(=O)c1ccco1)Nc1ccccc1OC(F)F	15	7	-11	-12	-1	1
Cc1ccc(SC(=O)c2c([N+](=O)[O-])c(C)nn2C)cc1	-27	-11	62*	6	-9	0
COc1ccc(C(=O)Nc2ccc(C(=O)N3CCCCC3C)cc2)c(OC)c1OC (stereo not drawn)	6	3	-6	-1	-5	1
O=C(c1cccc(Cl)c1)C1CCCN(Cc2ccc(N3CCNC3=O)cc2)C1 (stereo not drawn)	-21	14	46*	-13	-6	2
O=C(Cc1ccc(S(=O)(=O)N2CCOCC2)s1)N1CCN(S(=O)(=O)c2ccccc2[N+](=O)[O-])CC1	-15	-2	32*	-7	-4	3
CCOC(=O)c1cccc(N/C=C/C(=O)c2ccc(OC)c(OC)c2)c1	-11	-5	29*	18	0	3
Cn1cc(CN2CCN(c3ccccc3)CC2)c2ccccc21	-18	13	31*	2	-8	4
CC(=O)Nc1ccc(/C=N/N2C(C)CCCC2C)cc1 (stereo not drawn)	14	11	-22	-11	3	6
CC#CC[N+](C)(C)CCCCCCCCCC	-19	-1	57*	4	-8	1
Cc1ccc(S(=O)(=O)N2CCCCC2)cc1NC(=O)C1COc2ccccc2O1 (stereo not drawn)	-6	-7	1	-4	0	5
Nc1c(C(=O)O)sc2nc3c(cc12)CCCC3	10	7	-5	5	9	16*
O=C(COC(=O)c1ccc(F)c(S(=O)(=O)N2CCOCC2)c1)NCCc1ccccc1	27*	2	-29	-17	1	1
CCOC(=O)c1ccc(S(=O)(=O)N2CCC(N3CCCCCC3)CC2)cc1	-24	6	27	-10	-10	0
C#CCOCCOCCOCCNc1nc(N2CCN(C(=O)CCCCCCCCCCNC(=O)Cn3cc(CCCCCN)nn3)CC2)nc(N2CCN(C(=O)CCCCCCCCCCNC(=O)[C@@H](CCC(=O)O)n3cc(CCCCCN)nn3)CC2)n1	-15	10	17	-8	1	4
NCC(c1ccccc1Cl)c1c[nH]c2ccccc12 (stereo not drawn)	5	19	-14	-6	-2	1
COc1ccc(C(C(=O)NC(C)(C)C)N(CCC(C)C)C(=O)CCC(=O)Nc2cc(C)on2)cc1 (stereo not drawn)	30*	8	-26	-6	-2	-1
CCOC(=O)C1CCCN(C(=O)CCn2nnnc2CN2CCOCC2)C1 (stereo not drawn)	-13	23	17	1	32*	0
COc1ccc(-c2csc(N(CCCN(C)C)C(=O)c3cccs3)n2)cc1	-7	19	30*	3	5	8

Screens from PubChem BioAssay.
